The panel holds about 83,000 compounds, 20% with a hit somewhere; the sample as a whole holds those more often.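 96-well plates, one dose, 48 hours. Percent growth reported; active if below 10.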 The source made the active and inactive calls.
Tests used:
Assay in all cases: NCI-60 one-dose screen, 48 h (100 = growth as untreated, 0 = no growth, -100 = all killed)
Settings in all cases: 10 µM unless noted
DU-145 prostate = tested on: DU-145 prostate
K-562 leukemia = tested on: K-562 leukemia
MALME-3M melanoma = tested on: MALME-3M melanoma
MDA-MB-231 breast = tested on: MDA-MB-231 breast
RXF 393 renal = tested on: RXF 393 renal
SF-268 CNS = tested on: SF-268 CNS
SF-295 CNS = tested on: SF-295 CNS
SF-539 CNS = tested on: SF-539 CNS
UACC-257 melanoma = tested on: UACC-257 melanoma
M14 melanoma = tested on: M14 melanoma
HCT-15 colon = tested on: HCT-15 colon
HT29 colon = tested on: HT29 colon
U251 CNS = tested on: U251 CNS
PC-3 prostate = tested on: PC-3 prostate
SK-MEL-5 melanoma = tested on: SK-MEL-5 melanoma
UACC-62 melanoma = tested on: UACC-62 melanoma
LOX IMVI melanoma = tested on: LOX IMVI melanoma
SK-MEL-28 melanoma = tested on: SK-MEL-28 melanoma
SNB-19 CNS = tested on: SNB-19 CNS

Measured: growth

Nc1ccc2c(c1)C(=O)C(=O)c1c-2nc2ccccn12
active: DU-145 prostate -91.1% | K-562 leukemia 1.75% | MALME-3M melanoma -98.7% | MDA-MB-231 breast -7.84% | SF-295 CNS -67.6% | SF-539 CNS -32.9% | UACC-257 melanoma -67.9% | M14 melanoma -91.1% | HCT-15 colon -29.8% | U251 CNS 9.14% | SK-MEL-5 melanoma -99.8% | UACC-62 melanoma -85.3% | LOX IMVI melanoma -12.7% | SK-MEL-28 melanoma -28.9%
inactive: RXF 393 renal 29% | SF-268 CNS 26.6% | HT29 colon 76.1% | PC-3 prostate 24%

COc1ccc(C2CC(c3ccc(OC)cc3O)=NN2c2ccc(S(N)(=O)=O)cc2)cc1 (stereo not given)
inactive: DU-145 prostate 61.9% | K-562 leukemia 10.8% | MALME-3M melanoma 121% | MDA-MB-231 breast 61.1% | RXF 393 renal 67.5% | SF-268 CNS 50.5% | SF-539 CNS 69.8% | UACC-257 melanoma 56.6% | M14 melanoma 34.1% | HCT-15 colon 33.6% | HT29 colon 33.7% | SNB-19 CNS 59.5% | U251 CNS 40.9% | PC-3 prostate 15.5% | SK-MEL-5 melanoma 49% | UACC-62 melanoma 38.1% | LOX IMVI melanoma 52.5% | SK-MEL-28 melanoma 56.1%
active: SF-295 CNS -7.99%

Cc1c(C(=O)Nc2nc3ccccc3[nH]2)cnn1-c1ccccn1
inactive: DU-145 prostate 112% | K-562 leukemia 93.5% | MALME-3M melanoma 106% | MDA-MB-231 breast 109% | RXF 393 renal 105% | SF-268 CNS 107% | SF-295 CNS 102% | SF-539 CNS 98.9% | UACC-257 melanoma 82.4% | M14 melanoma 111% | HCT-15 colon 104% | HT29 colon 66% | SNB-19 CNS 101% | U251 CNS 97.4% | PC-3 prostate 93.1% | SK-MEL-5 melanoma 99.9% | UACC-62 melanoma 107% | LOX IMVI melanoma 104% | SK-MEL-28 melanoma 112%

O=C(N/N=C/C[C@@H]1[C@@H](/C=C/[C@@H](O)COc2cccc(Cl)c2)[C@H](O)C[C@@H]1O)c1ccncc1
inactive: DU-145 prostate 108% | K-562 leukemia 95.9% | MALME-3M melanoma 98.1% | MDA-MB-231 breast 101% | RXF 393 renal 105% | SF-268 CNS 103% | SF-295 CNS 99.5% | SF-539 CNS 104% | UACC-257 melanoma 77.5% | M14 melanoma 99.6% | HCT-15 colon 99.3% | HT29 colon 71.1% | SNB-19 CNS 98.1% | U251 CNS 92.9% | PC-3 prostate 91% | SK-MEL-5 melanoma 96.6% | UACC-62 melanoma 92.9% | LOX IMVI melanoma 94.3% | SK-MEL-28 melanoma 103%

O=CN1N=C(c2ccc(F)cc2)CC1c1cccc(Nc2ccnc3cc(C(F)(F)F)ccc23)c1 (stereo not given)
inactive: DU-145 prostate 70.9% | K-562 leukemia 22.7% | MALME-3M melanoma 67.9% | MDA-MB-231 breast 72.5% | RXF 393 renal 71.2% | SF-268 CNS 51.9% | SF-295 CNS 44.2% | SF-539 CNS 77.5% | UACC-257 melanoma 48.6% | M14 melanoma 70% | HCT-15 colon 58% | HT29 colon 47.8% | SNB-19 CNS 63.9% | U251 CNS 53.2% | PC-3 prostate 41.8% | UACC-62 melanoma 53.4% | LOX IMVI melanoma 40.2% | SK-MEL-28 melanoma 82.2%
active: SK-MEL-5 melanoma -15.2%

O=c1c2ccccc2oc2ccc(OCCCCCN3CCCCCC3)cc12
inactive: DU-145 prostate 94.1% | K-562 leukemia 21.3% | MALME-3M melanoma 40.2% | MDA-MB-231 breast 77.6% | RXF 393 renal 58.6% | SF-268 CNS 79% | SF-295 CNS 87.8% | SF-539 CNS 79.4% | M14 melanoma 31.5% | HCT-15 colon 33.1% | HT29 colon 12.9% | SNB-19 CNS 84% | U251 CNS 60.3% | PC-3 prostate 80.7% | LOX IMVI melanoma 49.8% | SK-MEL-28 melanoma 86.3%
active: UACC-257 melanoma 2.91% | SK-MEL-5 melanoma -35.2% | UACC-62 melanoma 2.08%

N#Cc1c(-c2ccc(F)cc2)c(C#N)c2c(C#N)c(N)nn2c1N
inactive: DU-145 prostate 89.8% | K-562 leukemia 106% | MALME-3M melanoma 110% | MDA-MB-231 breast 102% | RXF 393 renal 84.4% | SF-268 CNS 93.3% | SF-295 CNS 101% | SF-539 CNS 90.8% | UACC-257 melanoma 110% | M14 melanoma 105% | HCT-15 colon 106% | HT29 colon 98.7% | SNB-19 CNS 108% | U251 CNS 94.7% | PC-3 prostate 77.4% | SK-MEL-5 melanoma 96.8% | UACC-62 melanoma 105% | LOX IMVI melanoma 89.9% | SK-MEL-28 melanoma 111%

COc1ccc(/C=C/C(=O)c2ccc(NC(=O)CSc3nnc(-c4ccc(OC)c(OC)c4)n3-c3ccccc3)cc2)cc1
active: K-562 leukemia 8.42% | MALME-3M melanoma -75% | MDA-MB-231 breast 1.36% | HCT-15 colon 4.42% | U251 CNS -9.68%
inactive: DU-145 prostate 40.8% | RXF 393 renal 94.4% | SF-268 CNS 80.6% | SF-295 CNS 91.4% | SF-539 CNS 87.5% | UACC-257 melanoma 90% | M14 melanoma 36.2% | HT29 colon 43.7% | SNB-19 CNS 60.5% | PC-3 prostate 53.1% | SK-MEL-5 melanoma 73.4% | UACC-62 melanoma 68.4% | SK-MEL-28 melanoma 95.8%

CNc1cccc2c1C(=O)c1cccc(N)c1C2=O
inactive: DU-145 prostate 40.1% | K-562 leukemia 26.2% | MALME-3M melanoma 87.4% | MDA-MB-231 breast 85.9% | RXF 393 renal 60.9% | SF-268 CNS 56.1% | SF-295 CNS 88.5% | SF-539 CNS 85.7% | UACC-257 melanoma 80.5% | M14 melanoma 11.3% | HCT-15 colon 58.6% | HT29 colon 71.2% | SNB-19 CNS 84.2% | U251 CNS 29.6% | PC-3 prostate 40.7% | SK-MEL-5 melanoma 88% | UACC-62 melanoma 77.3% | LOX IMVI melanoma 79.1% | SK-MEL-28 melanoma 96.3%

COC(=O)c1nc(-c2ccccc2)oc1S(=O)(=O)n1nc(-c2ccccc2)cc1N
inactive: DU-145 prostate 96.2% | MDA-MB-231 breast 103% | RXF 393 renal 103% | SF-268 CNS 87.5% | SF-295 CNS 97.5% | SF-539 CNS 80.7% | UACC-257 melanoma 52% | M14 melanoma 76% | HCT-15 colon 63.6% | HT29 colon 43.1% | SNB-19 CNS 101% | U251 CNS 97% | PC-3 prostate 102% | SK-MEL-5 melanoma 94.7% | UACC-62 melanoma 95.2% | LOX IMVI melanoma 72.3% | SK-MEL-28 melanoma 89.6%
active: K-562 leukemia 4.99% | MALME-3M melanoma 2.22%

NC(=O)C(O)(c1ccccc1)c1ccccc1
inactive: DU-145 prostate 105% | K-562 leukemia 99.6% | MALME-3M melanoma 113% | MDA-MB-231 breast 108% | RXF 393 renal 123% | SF-268 CNS 110% | SF-295 CNS 99.7% | SF-539 CNS 103% | UACC-257 melanoma 91.8% | M14 melanoma 97.1% | HCT-15 colon 101% | HT29 colon 92.3% | SNB-19 CNS 99.4% | U251 CNS 101% | PC-3 prostate 87.3% | SK-MEL-5 melanoma 106% | UACC-62 melanoma 95.9% | LOX IMVI melanoma 100% | SK-MEL-28 melanoma 112%

CC1(C)[C@@H](O)CC[C@]2(C)[C@H]3CC[C@@H]4[C@H]5[C@H](c6cn(-c7ccccc7)nn6)CC[C@]5(CO)CC[C@@]4(C)[C@]3(C)CC[C@@H]12
inactive: DU-145 prostate 95.4% | K-562 leukemia 79.2% | MALME-3M melanoma 104% | MDA-MB-231 breast 84.3% | RXF 393 renal 65.3% | SF-268 CNS 76.7% | SF-295 CNS 86.5% | SF-539 CNS 92.6% | UACC-257 melanoma 83.6% | M14 melanoma 90.5% | HCT-15 colon 88.8% | HT29 colon 84.7% | SNB-19 CNS 93.1% | U251 CNS 89.6% | PC-3 prostate 52.8% | SK-MEL-5 melanoma 83.7% | UACC-62 melanoma 79.6% | LOX IMVI melanoma 95.6% | SK-MEL-28 melanoma 88.7%

Cc1cc(C)c2nc(Nc3nc(C)c(C)c(=O)[nH]3)nc(C)c2c1
active: MALME-3M melanoma -6.48% | RXF 393 renal -32.4% | HCT-15 colon 7.23% | HT29 colon 9.28% | SK-MEL-5 melanoma 2.14% | UACC-62 melanoma -37.7% | LOX IMVI melanoma 6.29% | SK-MEL-28 melanoma 3.48%
inactive: DU-145 prostate 19.1% | K-562 leukemia 12.2% | MDA-MB-231 breast 27.8% | SF-268 CNS 26.9% | SF-295 CNS 11% | SF-539 CNS 13.5% | UACC-257 melanoma 14.1% | M14 melanoma 13.7% | SNB-19 CNS 22% | U251 CNS 16.7% | PC-3 prostate 20.9%

From PubChem BioAssay (NCI)
